In the library only some 6.9% were active in any assay of this set; here they are far more common.
JMJD2A Tudor: qHTS Assay for Inhibitors of JMJD2A-Tudor Domain; Lysine-specific demethylase 4A (Homo sapiens), O75164; AlphaScreen JMJD2A-Tudor / H3K4me3 peptide binding; Potency, µM (doses to about 114 µM), hits mostly inhibitors; actives 4.4% (n = 390,000); AID 504339, 2011; note: nearly all actives have a fitted effect of over 50% in size
HP1b chromo inh: HTS for Inhibitors of HP1-beta Chromodomain Interactions with Methylated Histone Tails. Chromobox protein homolog 1 (Homo sapiens), P83916. AlphaScreen HP1-beta / biotin-H3K9me3 peptide binding. actives 0.56% (n = 390,000). Potency, µM (highest dose often 114 µM), actives largely listed as inhibitors; note: nearly all actives have a fitted effect of over 70% in size
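AlphaScreen: HP1-beta (50 nM) preformed 30 min with biotin-H3(1-18)K9me3 peptide (50 nM) in PBS pH 7.4, 0.01% Tween-20. Compound added for 30 min at RT, then streptavidin donor/nickel chelate acceptor beads (10 ug/mL) for 30 min.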
VDR inhibitor: Inhibitors of the vitamin D receptor (VDR): qHTS | VDR-SRC2-3 peptide fluorescence polarization, 2 h | Potency, µM, actives largely listed as inhibitors | actives 0.93% (n = 400,000)
Target sequence (P11473 whole entry, looked up): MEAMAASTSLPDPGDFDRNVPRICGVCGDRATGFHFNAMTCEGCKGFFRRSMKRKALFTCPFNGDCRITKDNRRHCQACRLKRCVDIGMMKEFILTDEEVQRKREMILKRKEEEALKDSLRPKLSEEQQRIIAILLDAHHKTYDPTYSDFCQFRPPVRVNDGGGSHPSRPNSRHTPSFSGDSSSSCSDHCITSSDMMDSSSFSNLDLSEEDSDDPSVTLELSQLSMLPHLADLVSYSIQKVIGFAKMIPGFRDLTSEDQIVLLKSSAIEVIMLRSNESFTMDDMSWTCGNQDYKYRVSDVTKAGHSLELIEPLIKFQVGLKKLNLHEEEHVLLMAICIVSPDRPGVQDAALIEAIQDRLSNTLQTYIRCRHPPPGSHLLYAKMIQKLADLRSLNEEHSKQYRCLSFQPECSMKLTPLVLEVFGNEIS
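Signal is fluorescence polarization, reporting how far test compounds block the interaction of VDR with the SRC2-3 coregulator peptide after a 2 h room-temperature incubation.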
L3MBTL1 inh: qHTS Assay for the Inhibitors of L3MBTL1; AlphaScreen L3MBTL1–H3K9me1 peptide binding; Potency, µM (series often up to 57.1 µM), most hits filed as inhibitors; Lethal(3)malignant brain tumor-like protein 1 (Homo sapiens), Q9Y468; AID 485360, 2010; actives 0.66% (n = 230,000); note: nearly all actives have a fitted effect of over 60% in size
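L3MBTL1 50 nM + b-AHA-H3(1-15)K9me1 75 nM, 30 min RT; compound added, 30 min RT; streptavidin donor/Ni-chelate acceptor beads 10 ug/mL each final, 30 min RT dark; AlphaScreen read.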
PLK1 PBD inh: qHTS for Inhibitors of PLK1-PDB (polo-like kinase 1 - polo-box domain): Primary Screen; Serine/threonine-protein kinase PLK1 (Homo sapiens), P53350; Plk1 PBD binding of FITC phosphopeptide, fluorescence polarization; Potency, µM, hits mostly inhibitors; actives 2.8% (n = 360,000); AID 720504, 2013; note: series mostly up to about 57 µM; nearly all actives have a fitted effect of over 65% in size
BAZ2B block: qHTS Assay for Inhibitors of BAZ2B; AlphaScreen BAZ2B-H3K14Ac peptide displacement; Potency, µM (series often up to 114 µM), usual class: inhibitors; actives 4.4% (n = 360,000); AID 504333, 2011; note: nearly all actives have a fitted effect of over 60% in size
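AlphaScreen luminescence quantifies BAZ2B engagement of H3K14Ac peptide; the protein and biotinylated peptide are both at 50 nM final, buffer PBS pH 7.4 with 0.01% Tween-20, all steps at room temperature.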
Large screens that a line does not name were inactive. Calls come from the whole dose curve; as a rule, active = well fitted curve in the direction sought with a large enough effect; inconclusive = small, poorly fitted or top-dose-only effect, or another doubt; inactive = no such curve, though single readings can be large; an effect the other way counts as inactive or inconclusive.

Cc1nc(-c2ccccc2)sc1-c1ccn[nH]1	none
O=C(O)c1ccc(COc2ccccc2/C=C2\NC(=O)N(Cc3ccc(F)cc3)C2=O)cc1	PLK1 PBD inh 67µM
COc1ccc(-c2sc3cc4c(cc3c2C#CC2(N)CCCCC2)OCO4)cc1	JMJD2A Tudor 25µM, BAZ2B block 10µM
CCOc1cc(C2CC(=O)NC(SCC)=C2C#N)ccc1O (centres undefined)	none (no result: L3MBTL1 inh)
Cc1c(C(=O)NC(C)CCc2ccccc2)cccc1[N+](=O)[O-] (centres undefined)	HP1b chromo inh inconclusive, PLK1 PBD inh 12µM
COCCCNc1oc(-c2ccccc2F)nc1C#N	JMJD2A Tudor inconclusive, VDR inhibitor inconclusive, PLK1 PBD inh 24µM (no result: L3MBTL1 inh)
Oc1[nH]c2ccccc2c1N=Nc1ccc(F)cc1	none
COCCc1nn2c(=O)cc(COC(=O)c3ccc(Br)cc3)nc2s1	none (no result: L3MBTL1 inh, PLK1 PBD inh)
N/C(=N\OS(=O)(=O)c1ccc2ccccc2c1)c1ccccn1	JMJD2A Tudor 5.01µM, BAZ2B block 20µM
CCc1ccc(/C=N/n2c(COc3ccccc3)n[nH]c2=S)cc1	JMJD2A Tudor inconclusive, PLK1 PBD inh inconclusive (no result: L3MBTL1 inh)
CCCCNc1c([N+](=O)[O-])cc(C)cc1[N+](=O)[O-]	JMJD2A Tudor 18µM, HP1b chromo inh 16µM, L3MBTL1 inh inconclusive, BAZ2B block 32µM
CSc1ncc(Cl)c(C(=O)C(C#N)c2nc3c(C)cc(C)cc3c(=O)[nH]2)n1 (centres undefined)	JMJD2A Tudor inconclusive, HP1b chromo inh inconclusive, VDR inhibitor inconclusive, PLK1 PBD inh 21µM
O=C1c2ccccc2-c2onc3ccc(NCCCn4ccnc4)c1c23	JMJD2A Tudor 50µM, HP1b chromo inh inconclusive, PLK1 PBD inh 1.5µM, BAZ2B block 14µM (no result: L3MBTL1 inh)
O=C(NCC(c1ccc2c(c1)OCO2)N1CCOCC1)c1ccc(F)cc1 (centres undefined)	none (no result: L3MBTL1 inh, PLK1 PBD inh)
S=c1[nH]nc(COc2ccccc2)n1/N=C/c1ccccc1Br	PLK1 PBD inh inconclusive (no result: L3MBTL1 inh)
CCOC(=O)c1ccc(-n2c(=S)sc3c(=O)[nH]c(C)nc32)cc1	JMJD2A Tudor inconclusive, VDR inhibitor 50µM, PLK1 PBD inh 5.3µM
Cn1c(=O)[nH]c(=O)c2c1[nH]c(=S)n2Cc1ccc(Cl)cc1	JMJD2A Tudor 3.16µM, HP1b chromo inh 14.1µM, VDR inhibitor inconclusive, PLK1 PBD inh 11.9µM, BAZ2B block 22.4µM (no result: L3MBTL1 inh)
Cc1ccc(S(=O)(=O)NCCCCCC(=O)Nc2nccs2)cc1	JMJD2A Tudor inconclusive, BAZ2B block 79.4µM
Cc1ccccc1Cn1c(COc2ccc(Cl)cc2)nc2ccccc21	none (no result: L3MBTL1 inh, PLK1 PBD inh)
Cc1cccc(NC(=O)/C(C#N)=C/c2cccc([N+](=O)[O-])c2)n1	VDR inhibitor inconclusive, PLK1 PBD inh 27µM (no result: L3MBTL1 inh)
CC(=O)N(C(C)=O)C1=C(C#N)C2(CCCCC2)Cc2ccccc21	none
CC(=O)NS(=O)(=O)c1ccc(NC(=O)c2ccc(S(=O)(=O)N3CCCC3)cc2)cc1	none
COc1ccc(CNC(=O)c2ccccc2SCC(=O)NCc2ccco2)cc1	none
N#CCSc1n[nH]c2nc3c(c(=O)n12)C1(CCCCC1)Cc1ccccc1-3	PLK1 PBD inh inconclusive (no result: L3MBTL1 inh)
Cc1ccccc1-n1c(C)cc(/C=N/Nc2ccc([N+](=O)[O-])cn2)c1C	none (no result: L3MBTL1 inh)
O=C(NCCSc1c[nH]c2ccccc12)c1ccc2c(c1)OCO2	none
OC(CNCc1ccccn1)c1ccccc1 (centres undefined)	BAZ2B block 22µM
Cc1noc(C)c1-c1cc(N(C)Cc2ccco2)ncn1	VDR inhibitor 31.6µM (no result: JMJD2A Tudor, HP1b chromo inh, L3MBTL1 inh, PLK1 PBD inh, BAZ2B block)
COc1ccc(-n2nc(C(=O)NCC(=O)N3CCCC3)c3ccccc3c2=O)cc1Cl	none (no result: L3MBTL1 inh)
O=C1c2ccccc2C(=O)N1c1ccc(Br)c2cccnc12	none
O=C(Nc1ccc(F)cc1)c1ccc(COc2ccccc2)cc1	PLK1 PBD inh 27µM

Compound activity: PubChem, National Center for Advancing Translational Sciences (NCATS)
